Test results published in PubChem BioAssay.
Active and inactive are the calls of the source.

What was measured:
[1] = test system: Plasmodium falciparum Sir2 (PF13_0152, Sir2A); experiment: pfSir2 binders on small-molecule microarrays, primary screen, biochemical, small-molecule microarray, 635 nm fluorescence (AID 1098); conditions: small-molecule microarray binding, fluorescence 635 nm; higher = more signal;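 also: score merges spot fluorescence intensity with its signal-to-noise ratio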
[2] = small-molecule microarray binders of probe aDKK1, primary screen, biochemical, biotinylated probe, 635/667 nm fluorescence (AID 1099); conditions: higher = more signal;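 also: score merges 667nm spot fluorescence with signal to noise across triplicate slides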
[3] = small-molecule microarray binders of probe aCHRDL2, primary screen, biochemical, biotinylated probe, 635/667 nm fluorescence (AID 1100); conditions: higher = more signal
[4] = splicing luciferase reporter signal modulators, primary screen, spliceosome inhibition project, cell-based, HEK293, splice +/- reporter (AID 1101); conditions: luminescence, 24 h, higher = more signal, called active from +8 up or from −8 down;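 also: HEK293 cells carrying a splicing-competent luciferase reporter gene; test concentration not given here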
[5] = molecular target: Fibroblast growth factor 10 (Homo sapiens) (UniProt O15520); experiment: FGF10 binders on small-molecule microarrays, primary screen, biochemical, small-molecule microarray, 635 nm fluorescence (AID 1102); conditions: FGF10 binding, fluorescence 635 nm, higher = more signal
[6] = test system: glycogen synthase kinase-3 (GSK3A per assay name; protocol says GSK3B); experiment: GSK3 binders on small-molecule microarrays, primary screen, biochemical, small-molecule microarray, 635 nm fluorescence, GSK3A (AID 1103); conditions: small-molecule microarray binding, fluorescence 635 nm; higher = more signal; also: the record names both GSK3A and GSK3B
[7] = molecular target: Epidermal growth factor receptor (Homo sapiens) (UniProt P00533); experiment: EGFR binders on small-molecule microarrays, primary screen, biochemical, small-molecule microarray, 635 nm fluorescence (AID 1104); conditions: EGFR binding, higher = more signal;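 also: score merges 667 nm emission intensity with spot signal to noise over triplicate slides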
[8] = molecular target: Follistatin-related protein 3 (Homo sapiens) (UniProt O95633); experiment: FSTL3 binders on small-molecule microarrays, primary screen, biochemical, small-molecule microarray, 635 nm fluorescence (AID 1105); conditions: FSTL3 binding, higher = more signal;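 also: score merges emission near 667 nm and signal to noise per printed spot across three slides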
[9] = molecular target: Dickkopf-related protein 1 (Homo sapiens) (UniProt O94907); experiment: DKK1 binders on small-molecule microarrays, primary screen, biochemical, small-molecule microarray, 635 nm fluorescence scan (AID 1106); conditions: DKK1 binding, higher = more signal;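 also: score merges emission near 667 nm with signal to noise over three replicate slides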
[10] = test system: Inhibin beta A chain (activin A); experiment: INHBA (activin A) binders on microarrays, primary screen, biochemical, small-molecule microarray, 635 nm fluorescence scan (AID 1107); conditions: small-molecule microarray binding, higher = more signal;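 also: mouse activin A protein probed at 4.33 µg/mL on printed slides; score merges bound-protein fluorescence near 667 nm with spot signal-to-noise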
[11] = test system: Human papillomavirus type 1a protein E7 (residues 44-93); experiment: HPV1a E7 fragment binders on microarrays, primary screen, biochemical, small-molecule microarray, residues 44-93, 635 nm fluorescence (AID 1108); conditions: small-molecule microarray binding, fluorescence 635 nm; higher = more signal;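 also: E7 fragment applied at 1 µg/mL in TBST for 1 h at 4 C; score combines spot fluorescence with its signal to noise ratio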
[12] = modulators of HCV replicon luciferase signal, primary screen, HCV replication inhibitor project, Huh7 cells, luciferase reporter (AID 1109); conditions: 48 h, higher = more signal;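 also: huh7 hepatoma cells harbouring a luciferase neomycin HCV replicon reporter; luciferase luminescence as measure of HCV replicon replication; test concentration not given here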
[13] = molecular target: Left-right determination factor 2 (Homo sapiens) (UniProt O00292); experiment: LEFTY2 binders on small-molecule microarrays, primary screen, biochemical, small-molecule microarray, 635 nm fluorescence scan (AID 1110); conditions: LEFTY2 binding, higher = more signal
[14] = molecular target: Calmodulin-1 (Homo sapiens) (UniProt P0DP23); experiment: CALM1 binders on microarrays, EGTA buffer, profiling panel, biochemical, small-molecule microarray, Cy5-labelled CALM1 (AID 1111); conditions: Cy5-CALM1 binding fluorescence, higher = more signal;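 also: labelled calmodulin applied in Tris saline Tween buffer holding calcium plus EGTA and DTT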
[15] = molecular target: Calmodulin-1 (Homo sapiens) (UniProt P0DP23); experiment: calcium-bound CALM1 binders on microarrays, profiling panel, artefact control for SMM control-protein annotation, biochemical, small-molecule microarray, Cy5-labelled CALM1, plus calcium (AID 1112); conditions: Cy5-CALM1 binding fluorescence, higher = more signal;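 also: score merges spot fluorescence with signal to noise from triplicate slides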
[16] = small-molecule microarray binders of probe aWnt5a, primary screen, biochemical, biotinylated probe, 635/667 nm fluorescence (AID 1113); conditions: higher = more signal;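 also: score merges 667 nm fluorescence intensity with signal-to-noise per printed feature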
[17] = small-molecule microarray binders of probe aShh, primary screen, biochemical, biotinylated probe, 635/667 nm fluorescence (AID 1114); conditions: higher = more signal;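 also: probe is biotin-labelled aShh protein from a stem cell growth factor screen; measures binding of labelled protein to compounds printed on the slide; score merges feature fluorescence at 667 nm with signal-to-noise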
[18] = small-molecule microarray binders of probe aNog, primary screen, biochemical, biotinylated probe, 635/667 nm fluorescence (AID 1115); conditions: higher = more signal;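 also: probe is biotinylated aNog protein used at 0.15 µg/mL for 1 h at 4 C; z-score combines 667 nm fluorescence of each spot with its signal to noise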
[19] = molecular target: Torsin-1A-interacting protein 1 (Homo sapiens) (UniProt Q5JTV8); experiment: LAP1 binders from COS7 cell lysate, primary screen, small-molecule microarray, 635/667 nm fluorescence (AID 1116); conditions: COS7-hLAP1 lysate binding, 635 nm fluorescence, higher = more signal
[20] = molecular target: Alpha-bungarotoxin (Bungarus multicinctus) (UniProt P60615); experiment: alpha-bungarotoxin binders on microarray, profiling panel, artefact control for SMM control protein annotation, biochemical, small-molecule microarray, Alexa647 label, 635/667 nm fluorescence (AID 1117); conditions: alpha-BTX-A647 binding fluorescence, higher = more signal
Chain of Alpha-bungarotoxin (Bungarus multicinctus) (P60615 whole entry, looked up): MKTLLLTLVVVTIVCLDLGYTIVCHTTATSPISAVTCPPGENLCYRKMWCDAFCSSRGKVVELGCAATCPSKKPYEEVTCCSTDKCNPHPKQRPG

Chain of Torsin-1A-interacting protein 1 (Homo sapiens) (Q5JTV8 whole entry, looked up): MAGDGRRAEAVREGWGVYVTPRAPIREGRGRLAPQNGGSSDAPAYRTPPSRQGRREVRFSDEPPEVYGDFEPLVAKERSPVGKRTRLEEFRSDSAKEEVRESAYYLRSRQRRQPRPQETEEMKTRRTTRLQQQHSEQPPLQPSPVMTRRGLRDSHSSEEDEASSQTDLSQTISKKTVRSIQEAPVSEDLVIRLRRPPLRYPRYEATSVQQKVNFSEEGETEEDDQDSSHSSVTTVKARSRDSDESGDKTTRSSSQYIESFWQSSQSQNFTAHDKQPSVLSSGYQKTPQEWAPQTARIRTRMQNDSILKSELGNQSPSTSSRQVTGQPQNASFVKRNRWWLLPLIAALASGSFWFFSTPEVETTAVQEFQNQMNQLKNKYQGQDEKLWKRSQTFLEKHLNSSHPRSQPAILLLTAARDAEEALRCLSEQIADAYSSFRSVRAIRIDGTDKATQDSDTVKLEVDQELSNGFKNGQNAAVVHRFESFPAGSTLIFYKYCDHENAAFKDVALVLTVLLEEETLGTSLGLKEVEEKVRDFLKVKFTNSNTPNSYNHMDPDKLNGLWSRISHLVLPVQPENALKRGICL
Chain of Epidermal growth factor receptor (Homo sapiens) (P00533 whole entry, looked up): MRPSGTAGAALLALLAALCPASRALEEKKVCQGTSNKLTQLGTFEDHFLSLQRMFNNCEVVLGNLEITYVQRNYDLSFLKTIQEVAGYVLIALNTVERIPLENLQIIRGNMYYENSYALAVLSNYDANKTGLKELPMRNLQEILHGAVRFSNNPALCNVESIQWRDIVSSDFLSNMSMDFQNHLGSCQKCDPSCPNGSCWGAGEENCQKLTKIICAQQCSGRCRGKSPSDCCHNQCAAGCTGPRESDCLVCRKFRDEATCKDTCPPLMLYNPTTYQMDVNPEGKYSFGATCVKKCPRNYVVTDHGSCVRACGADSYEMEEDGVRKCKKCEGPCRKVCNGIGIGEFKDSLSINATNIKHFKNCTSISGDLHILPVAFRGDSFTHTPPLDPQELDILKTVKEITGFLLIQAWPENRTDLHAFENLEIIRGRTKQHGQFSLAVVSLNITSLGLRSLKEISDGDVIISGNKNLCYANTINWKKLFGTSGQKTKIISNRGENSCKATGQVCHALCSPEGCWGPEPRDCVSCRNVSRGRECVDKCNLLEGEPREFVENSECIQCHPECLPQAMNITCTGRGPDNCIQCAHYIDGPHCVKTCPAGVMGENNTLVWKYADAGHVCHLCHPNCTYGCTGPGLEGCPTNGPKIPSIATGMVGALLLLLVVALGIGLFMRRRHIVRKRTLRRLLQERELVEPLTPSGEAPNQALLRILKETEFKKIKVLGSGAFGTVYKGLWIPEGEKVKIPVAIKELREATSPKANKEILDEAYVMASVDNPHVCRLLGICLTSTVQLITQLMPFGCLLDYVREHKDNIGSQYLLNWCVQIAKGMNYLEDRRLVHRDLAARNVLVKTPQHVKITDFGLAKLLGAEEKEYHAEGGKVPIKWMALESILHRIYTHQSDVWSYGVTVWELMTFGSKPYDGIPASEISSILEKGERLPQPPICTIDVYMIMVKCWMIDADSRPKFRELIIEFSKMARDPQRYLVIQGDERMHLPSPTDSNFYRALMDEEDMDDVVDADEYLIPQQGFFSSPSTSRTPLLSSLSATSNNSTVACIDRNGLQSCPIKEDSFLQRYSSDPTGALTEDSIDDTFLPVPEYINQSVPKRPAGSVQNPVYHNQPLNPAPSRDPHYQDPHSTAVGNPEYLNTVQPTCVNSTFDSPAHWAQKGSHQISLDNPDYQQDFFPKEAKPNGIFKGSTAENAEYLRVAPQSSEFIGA
Chain of Follistatin-related protein 3 (Homo sapiens) (O95633 whole entry, looked up): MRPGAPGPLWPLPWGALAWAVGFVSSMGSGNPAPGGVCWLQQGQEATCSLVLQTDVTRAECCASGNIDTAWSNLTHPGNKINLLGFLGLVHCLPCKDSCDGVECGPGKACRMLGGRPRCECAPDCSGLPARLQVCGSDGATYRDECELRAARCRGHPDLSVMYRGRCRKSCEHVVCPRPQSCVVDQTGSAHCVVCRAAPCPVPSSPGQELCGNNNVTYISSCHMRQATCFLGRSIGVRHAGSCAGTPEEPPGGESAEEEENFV
Chain of Left-right determination factor 2 (Homo sapiens) (O00292 whole entry, looked up): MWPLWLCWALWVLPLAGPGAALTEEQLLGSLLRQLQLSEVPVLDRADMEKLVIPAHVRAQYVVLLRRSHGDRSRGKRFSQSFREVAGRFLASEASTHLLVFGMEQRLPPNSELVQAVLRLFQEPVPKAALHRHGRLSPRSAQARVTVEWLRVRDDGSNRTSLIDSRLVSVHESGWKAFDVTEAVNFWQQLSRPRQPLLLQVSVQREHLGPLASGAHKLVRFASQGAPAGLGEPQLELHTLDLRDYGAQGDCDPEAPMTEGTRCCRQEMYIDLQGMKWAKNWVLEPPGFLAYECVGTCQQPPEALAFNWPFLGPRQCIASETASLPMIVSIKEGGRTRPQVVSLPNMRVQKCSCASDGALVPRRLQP
Chain of Dickkopf-related protein 1 (Homo sapiens) (O94907 whole entry, looked up): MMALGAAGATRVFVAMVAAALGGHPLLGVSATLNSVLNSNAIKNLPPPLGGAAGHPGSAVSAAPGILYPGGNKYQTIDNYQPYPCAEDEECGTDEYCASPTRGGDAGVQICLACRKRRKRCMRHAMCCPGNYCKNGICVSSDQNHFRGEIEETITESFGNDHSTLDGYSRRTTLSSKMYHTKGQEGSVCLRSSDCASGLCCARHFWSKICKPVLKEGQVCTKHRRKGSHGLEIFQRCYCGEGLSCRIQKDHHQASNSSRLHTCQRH
Chain of Fibroblast growth factor 10 (Homo sapiens) (O15520 whole entry, looked up): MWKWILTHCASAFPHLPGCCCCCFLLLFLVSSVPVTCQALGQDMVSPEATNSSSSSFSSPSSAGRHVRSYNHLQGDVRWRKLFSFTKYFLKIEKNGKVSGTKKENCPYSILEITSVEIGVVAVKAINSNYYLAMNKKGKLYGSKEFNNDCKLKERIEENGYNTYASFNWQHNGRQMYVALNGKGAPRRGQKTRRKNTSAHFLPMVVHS

SMILES | composite z-score [1] | composite z-score [2] | composite z-score [3] | z-score [4] | composite z-score [5] | composite z-score [6] | composite z-score [7] | composite z-score [8] | composite z-score [9] | composite z-score [10] | composite z-score [11] | z-score [12] | composite z-score [13] | composite z-score [14] | composite z-score [15] | composite z-score [16] | composite z-score [17] | composite z-score [18] | composite z-score [19] | composite z-score [20]
Cc1cc(C)c(C(O)C2C=CC3C(=O)N(C)C(=O)C3N2N2CCCCC2)c(C)c1 (stereo not given) | 1.38 | 0.261 | 1.2 | 1.91 (inactive) | 1.07 | 1.31 | 0.641 | 1.35 | 0.384 | 1.36 | 1.37 | 0.186 | 0.314 | 1.75 | 0.22 | 0.0437 | 0.308 | 1.45 | 0.959 | 2.36
C=CCC1=C[C@H]2[C@H]([C@@H]3C=C[C@]2(CC=C)C(=O)[C@]32CO2)[C@@]2(CO2)C1=O | 1.29 | -0.354 | -0.69 | -0.414 (inactive) | 1.14 | -0.0104 | 1.58 | 1.31 | 1.8 | 1.9 | -0.763 | -4.15 | 1.24 | -1.06 | -2.27 | 0.133 | -0.1 | 2.17 | 0.163 | 0.345
C[C@]1(C(=O)NCc2ccccc2)c2ccccc2C(=O)N(Cc2cc(C(F)(F)F)cc(C(F)(F)F)c2)[C@H]1c1ccc(CO)cc1 | 0.643 | 0.698 | 0.778 | -1.73 (inactive) | 0.894 | 1.18 | 0.123 | 0.439 | 0.419 | 0.856 | 1.1 | -2.06 | 0.159 | 0.956 | 0.844 | -0.0519 | 1.39 | -0.0047 | 0.541 | 0.615
Cc1ccc(S[C@]2(C(=O)O)CC(=O)N(Cc3ccccc3)[C@@H]2c2ccc(CO)cc2)cc1 | -0.844 | 0.638 | 0.899 | -0.718 (inactive) | -0.0355 | 0.132 | -0.289 | -0.0951 | -0.304 | 1.04 | -0.323 | 0.764 | -1.29 | 0.321 | 0.965 | -0.172 | 0.046 | -0.0563 | -0.257 | -0.198
C[C@@H]1NC(=O)[C@H](Cc2ccccc2)NC(=O)[C@@]23C(=O)N[C@@H](Cc4ccccc4)C2[C@H](C)[C@@]2(C)O[C@H]2C3/C=C/C/C=C\CNC1=O (stereo not given in full) | 1.04 | -0.277 | -0.533 | -0.212 (inactive) | -0.356 | -1.48 | -0.202 | -0.0037 | 0.515 | 0.944 | -2.69 | -1.06 | -0.122 | -0.472 | -1.06 | -0.124 | -0.0474 | -0.238 | 0.0403 | -0.576
C=C(COC)/C(=C/C[C@H](OC(C)=O)c1ccc(OCCO)cc1)c1cnc2ccccc2c1 | -0.407 | 0.231 | -0.146 | -1.48 (inactive) | 0.741 | 0.844 | 0.716 | 1.46 | 0.766 | 1.8 | 0.5 | -0.773 | 0.523 | 0.339 | 0.214 | -0.001 | 0.261 | 0.0107 | 0.458 | 1.56
CCOC(=O)C1=CC[C@@H](c2ccccc2)N(S(=O)(=O)c2ccc(C)cc2)[C@H]1C | 1.09 | 0.821 | 0.567 | -0.993 (inactive) | 1.4 | 0.312 | 1.02 | 1.38 | 0.635 | 0.258 | 1.47 | -2.88 | 0.902 | 0.764 | 0.665 | 0.101 | -0.214 | 0.787 | 0.682 | 1.74
C[C@H]1COC(=O)[C@H](Cc2ccccc2)NC(=O)[C@@H](C)COC(=O)[C@H](Cc2ccccc2)NC1=O | 0.692 | -0.165 | -0.563 | -1.67 (inactive) | 0.632 | 0.847 | 0.485 | 0.897 | 1.11 | -0.687 | 0.844 | -0.0223 | 0.597 | 0.359 | -0.589 | -0.236 | 0.0711 | -0.0026 | 1 | 0.856
O=C(NCc1ccccc1)c1ccc(Br)cc1[N+](=O)[O-] | 0.333 | -0.261 | -0.47 | 0.628 (inactive) | 0.39 | 0.215 | 0.425 | 0.494 | 0.346 | 0.31 | -0.0303 | -0.3 | 0.61 | 0.216 | 0.321 | -0.0462 | -0.141 | -0.318 | 0.0817 | 1.29
CCCC[C@@H]1C[C@H]1[C@@H](NC(=O)c1cccs1)c1ccc(Cl)cc1 | 0.509 | 0.517 | 0.943 | -2.23 (inactive) | -1.5 | -1.13 | -1.34 | -2.23 | -1.75 | 0.269 | -0.416 | -1.27 | -1.19 | 0.27 | 0.696 | 0.0095 | -0.0578 | 0.46 | -0.939 | -1.37
CC(C)(C)OC(=O)CC[C@]1(C(=O)N2CCCCC2)N=C(c2ccc(OCCCO)cc2)O[C@H]1c1ccccc1 | 1.73 | 0.464 | 0.56 | -0.767 (inactive) | 1.2 | 1.29 | 0.494 | 1.37 | 0.691 | 0.556 | 1.37 | -1.66 | 0.538 | 1.68 | -0.0194 | 0.0919 | -0.138 | 0.248 | 1.89 | 2.02
Cc1ccc(S[C@]2(C(=O)NCCCN(C)C)CC(=O)N(Cc3ccccc3)[C@@H]2c2ccc(CO)cc2I)cc1 | 0.16 | 1.09 | 1.3 | -1.81 (inactive) | -0.347 | -0.753 | -1.12 | -0.575 | -1.37 | 1.35 | 0.544 | -2.94 | -0.941 | 0.453 | 0.728 | -0.091 | 0.0756 | 1.09 | 0.0632 | 0.913
